AT treatment = potential ataxia-telangiectasia treatments restoring KAP-1 phosphorylation; F2112 A-T fibroblasts, KAP-1 phosphorylation AlphaLISA; neocarzinostatin DNA damage 30 min before lysis; Potency, µM (doses to about 57.5 µM), for inactives: at the highest dose activation, usual class: activators; 320,000 compounds, 0.19% hits; AID 485349; further: potency means the concentration at half of the fitted maximal effect; % of control where 0% means no effect; nearly all actives have a fitted effect of over 45% in size
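ATM-like activity read as KAP-1 phosphorylation via AlphaLISA donor/acceptor antibody pairs after lysis and 6 hr at 25C. Cells were ATM-null patient fibroblasts (F2112, hTERT), dosed 60 min, then exposed to the DSB inducer NCS for 30 min.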
IL-2 act = activators of IL-2. IL-2 activation reporter assay, cell-based qHTS; stimulated with anti-CD3/CD4/CD28 beads; in transgenic mouse T cells. activation, % (series mostly up to about 46 µM). 360,000 compounds, 0.065% hits. AID 652025; in the data active means activation above about 50%; inconclusive means mostly about 30% to 49%; further: 0% is about no effect
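Unstimulated transgenic mouse T cells preincubated 60 min with compound, then stimulated with anti-CD3/anti-CD4-coated beads plus anti-CD28 for 18 h at 37 degrees C. IL-2 response read as EGFP and DsRed fluorescence by plate cytometry.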
Integrin act MD = activates integrin-mediated alleviation for muscular dystrophy; alpha7betagal myoblasts, beta-gal FDG fluorescence, 48 h; Potency, µM (highest dose often 38.3 µM), for inactives: top-dose activation, hits mostly activators; 350,000 compounds, 0.064% hits;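 further: potency means the concentration at half of the fitted maximal effect; 100% = response of the positive control SU9516; nearly all actives have a fitted effect of over 60% in size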
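alpha7betagal+/- myoblasts (passage 13, 250/well) treated 48 h at 37C with compounds at 1:260 dilution of DMSO stock. Lysed, then beta-galactosidase activity read as FDG fluorescence (ex 480/em 540) after 30 min, with pre-read for autofluorescence.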
PKM2 act = increases activity of human pyruvate kinase M2; P14618; purified PKM2, Kinase-Glo ATP luminescence, activation; response scale: 0% is enzyme alone, no compound; Potency, µM (titrated, usually from 57.5 µM), for inactives: at the top dose activation, usual class: activators; 260,000 compounds, 0.34% hits; further: potency means the concentration at half of the fitted maximal effect; on the % scale 0 is the no-effect control and ±100 the full control effect; nearly all actives have a fitted effect of over 55% in size
Target sequence (P14618 whole entry, looked up): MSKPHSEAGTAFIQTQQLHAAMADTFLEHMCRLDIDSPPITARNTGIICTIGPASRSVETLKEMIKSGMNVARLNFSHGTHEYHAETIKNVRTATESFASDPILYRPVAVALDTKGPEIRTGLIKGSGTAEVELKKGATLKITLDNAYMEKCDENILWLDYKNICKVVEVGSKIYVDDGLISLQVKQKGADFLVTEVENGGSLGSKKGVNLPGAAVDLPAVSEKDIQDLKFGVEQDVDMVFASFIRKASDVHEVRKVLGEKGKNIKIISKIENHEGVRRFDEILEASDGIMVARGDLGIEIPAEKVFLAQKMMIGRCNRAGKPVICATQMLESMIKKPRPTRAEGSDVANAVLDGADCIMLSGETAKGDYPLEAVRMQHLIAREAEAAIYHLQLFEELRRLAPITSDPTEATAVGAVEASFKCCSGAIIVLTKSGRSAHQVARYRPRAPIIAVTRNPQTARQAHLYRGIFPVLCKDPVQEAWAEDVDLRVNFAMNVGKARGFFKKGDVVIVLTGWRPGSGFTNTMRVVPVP
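Purified hPK-M2 (>95% pure) converted ADP (0.1 mM final) to ATP with 0.5 mM PEP in 50 mM imidazole pH7.2, KCl, MgCl2, Tween 20, BSA; 1 h at room temperature. ATP detected by Kinase-Glo luminescence.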
Tb PFK inh-1 = blocks T. brucei phosphofructokinase. 330,000 compounds, 0.17% hits. AID 485367. Potency, µM (series often up to 57.5 µM), inactives show at the top dose activity, negative = inhibition, usual class: inhibitors. T. brucei PFK, ADP-Glo luminescence;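 further: potency means the concentration at half of the fitted maximal effect; 0% = uninhibited 1x PFK enzyme wells and -100% = no-enzyme wells; nearly all actives have a fitted effect of over 60% in size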
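Luminescent ADP detection (ADP-Glo, two-step: ATP depletion then ADP-to-ATP conversion for luciferase) reported PFK activity after 45 min room-temperature reaction of 1.25 nM enzyme with 0.5 mM F6P and 0.1 mM ATP at pH 8.0.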
TCR activator = activators of T cell receptors | primary human leukocytes, anti-CD3, IL-2 HTRF, 48 h | Potency, µM (titrated, usually from 9.22 µM), inactives show at the top dose activation of IL-2 secretion, actives largely listed as activators | 330,000 tested, under 10 active; further: % of control where 0% means no effect
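48 hr co-incubation of compounds, a-CD3 beads and primary human leukocytes; IL-2 quantified homogeneously by HTRF with anti-IL-2 K and d2 conjugates.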
TbPFK ATP = Tb phosphofructokinase inhibition, orthogonal luminescence | 1,100 compounds, 47% hits | Potency, µM (top dose mostly 57.5 µM), for inactives: at the top dose inhibition | shares compounds with Tb PFK inh-1 | Tb PFK enzyme, ATP depletion, Kinase-Glo Plus luminescence; calls by dose curve; further: potency means the concentration at half of the fitted maximal effect; nearly all actives have a fitted effect of over 60% in size
Tb PFK inh-2 = validation of T. brucei phosphofructokinase inhibitors | purified T. brucei PFK, ADP-Glo luminescence, 45 min | 1,100 compounds, 41% hits | Potency, µM (doses to about 57.5 µM), for the others: at the top dose activity change, negative = inhibition, usual class: inhibitors | shares compounds with Tb PFK inh-1;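 further: potency means the concentration at half of the fitted maximal effect; plate controls were full PFK enzyme control for no effect and no enzyme control for full effect; nearly all actives have a fitted effect of over 60% in size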
An asterisk follows results filed as active; [ ] = dose if it differs, or a comment. Only some compounds are listed: those with a hit (about 0.69% of all), similar ones and a draw of the others. Unless noted, the call rests on the fitted dose curve; in most records, active means well fitted curve in the direction sought with a large enough effect; inconclusive means small, poorly fitted or top-dose-only effect, or another doubt; inactive means no such curve, though single readings can be large; an effect the other way counts as inactive or inconclusive.

How did Clc1cccc(N2CCNCC2)c1 do in these assays?
AT treatment: 2%; IL-2 act: 0; Tb PFK inh-1: -17%; TCR activator: 5%

How did O=C(NNC(=O)c1cc2cc3ccccc3nc2s1)c1ccc(F)cc1 do in these assays?
AT treatment: 3%; IL-2 act: 2; Integrin act MD: 21%; PKM2 act: -14%; Tb PFK inh-1: inconclusive; TCR activator: -7%; TbPFK ATP: inconclusive; Tb PFK inh-2: inconclusive

What do the screens show for `CC(=O)Nc1ccc(OC(=O)N(C)c2ccccc2)cc1`?
AT treatment: 3%; IL-2 act: -1; Integrin act MD: 12%; PKM2 act: -1%; Tb PFK inh-1: -16%; TCR activator: -8%

How did CCN(C(=O)CN1CCN(c2ccc(O)cc2)CC1)c1c(N)n(Cc2ccccc2)c(=O)[nH]c1=O do in these assays?
AT treatment: -6%; IL-2 act: 0; Integrin act MD: 1%; PKM2 act: 8%; Tb PFK inh-1: inconclusive; TCR activator: 0%; TbPFK ATP: inconclusive; Tb PFK inh-2: inconclusive

How did O=C(Nc1ccc(Cl)c(Cl)c1)O/N=C/c1ccncc1 do in these assays?
IL-2 act: 2; Integrin act MD: 10%; PKM2 act: 4%; Tb PFK inh-1: 8.5µM*; TCR activator: 0%; TbPFK ATP: inconclusive; Tb PFK inh-2: inconclusive

What do the screens show for `CCN(CC)C(=O)c1ccc(NC(=O)CN2CCc3cc(OC)c(OC)cc3C2)cc1`?
AT treatment: -14%; IL-2 act: -2; Integrin act MD: inconclusive; Tb PFK inh-1: 0%; TCR activator: 4%

How did Cc1c(C=C2C(=O)N(C)C(=O)N(C)C2=O)c(=O)n(-c2ccccc2)n1C do in these assays?
AT treatment: 2%; IL-2 act: 1; Integrin act MD: 23%; PKM2 act: 2%; Tb PFK inh-1: inconclusive; TCR activator: 6%[46.1 µM]

How did Cc1nc2cc([N+](=O)[O-])ccc2c(=O)n1-c1ccccc1[N+](=O)[O-] do in these assays?
AT treatment: 7%[11.5 µM]; IL-2 act: 1; Integrin act MD: -17%; PKM2 act: 8%; Tb PFK inh-1: -3%; TCR activator: 1%

Results for CCC1(C)CC(C(N)=S)CCO1 (stereo unspecified) ?
AT treatment: -31%; IL-2 act: -3; Integrin act MD: 12%; PKM2 act: -20%; Tb PFK inh-1: inconclusive; TCR activator: 4%

Results for CN1CCN(Cc2cc3c(cc2[N+](=O)[O-])OCO3)CC1 ?
AT treatment: 3%; IL-2 act: -3; Integrin act MD: 0%; PKM2 act: -3%; Tb PFK inh-1: -1%; TCR activator: -5%

Results for O=C1NCN(c2ccccc2)C12CCN(C(CCc1ccccc1)c1nnnn1C1CCCC1)CC2 (stereo unspecified) ?
IL-2 act: -1

What do the screens show for `O=C(Nc1cccc(-c2nnn(CC(=O)N3CCc4ccccc4C3)n2)c1)C1CCC1`?
AT treatment: -2%; IL-2 act: 1; Integrin act MD: 19%; PKM2 act: -8%; Tb PFK inh-1: 24µM*; TCR activator: 0%; TbPFK ATP: 13µM*; Tb PFK inh-2: inconclusive

Compound activity (PubChem BioAssay)
